In the library only some 18% were active in any assay of this set; here they are far more common.
DT40 TDP1 no CPT – qHTS for Inhibitors of human tyrosyl-DNA phosphodiesterase 1 (TDP1): qHTS in cells in absence of CPT; Potency, µM (highest dose often 46.2 µM), without a hit: top-dose activity change, negative = growth inhibition, most hits filed as inhibitors; DT40 Tdp1-/- hTDP1 cells, no CPT, ATP luminescence, 48 h; 15% of 420,000 active; further: potency means the concentration at half of the fitted maximal effect; nearly all actives have a fitted effect of over 55% in size
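DT40 Tdp1-/-;hTDP1 cells, no CPT (DMSO vehicle only), 400 cells/well; compounds pin-transferred; ≥48 hr, 37 °C; CellTiter-Glo 30 min RT dark, luminescence read.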
TDP1 cell CPT – growth inhibition of DT40 Tdp1-/-;hTDP1 cells with camptothecin (screen for TDP1 inhibitors) | chicken DT40 Tdp1-/-;hTDP1 cells + 20 nM CPT, ATP luminescence, 48 h | 12% of 420,000 active | Potency, µM (doses to about 46.2 µM), for the others: at the top dose activity change, negative = growth inhibition, actives largely listed as inhibitors; further: potency means the concentration at half of the fitted maximal effect; nearly all actives have a fitted effect of over 55% in size
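Chicken DT40 Tdp1-/- cells complemented with human TDP1, 400 cells/well, exposed to compounds plus 20 nM camptothecin for at least 48 h at 37 C; viability read as ATP content by CellTiter-Glo luminescence.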
IL1B secr inh – inflammasome signaling inhibition, IL-1 beta readout; activity change, % at 57.5 µM; AID 743279; THP-1 LPS/ATP IL-1B secretion, AlphaLISA, 16 h; active compounds read low; 4.7% of 360,000 active; in the data active means activity change below about -50%; inconclusive means mostly about -30% to -49%
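Secreted IL-1B measured by AlphaLISA bead assay after 16 h compound exposure of THP-1 cells; compounds (final up to 57.5 uM) added 1 h before LPS (250 ng/mL) and ATP (1.25 mM) stimulation; lower signal means less secretion.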
RORgamma inh – ROR gamma (mouse) transcription inhibition; Potency, µM (titrated, usually from 53.6 µM), for inactives: at the top dose activity change, negative = inhibition, usual class: inhibitors; Drosophila S2 Gal4-RORgamma UAS-luciferase reporter, 20 h; 5.4% of 310,000 active; further: potency means the concentration at half of the fitted maximal effect; nearly all actives have a fitted effect of over 60% in size
Target sequence (P51450 whole entry, looked up, the tested form may be a part): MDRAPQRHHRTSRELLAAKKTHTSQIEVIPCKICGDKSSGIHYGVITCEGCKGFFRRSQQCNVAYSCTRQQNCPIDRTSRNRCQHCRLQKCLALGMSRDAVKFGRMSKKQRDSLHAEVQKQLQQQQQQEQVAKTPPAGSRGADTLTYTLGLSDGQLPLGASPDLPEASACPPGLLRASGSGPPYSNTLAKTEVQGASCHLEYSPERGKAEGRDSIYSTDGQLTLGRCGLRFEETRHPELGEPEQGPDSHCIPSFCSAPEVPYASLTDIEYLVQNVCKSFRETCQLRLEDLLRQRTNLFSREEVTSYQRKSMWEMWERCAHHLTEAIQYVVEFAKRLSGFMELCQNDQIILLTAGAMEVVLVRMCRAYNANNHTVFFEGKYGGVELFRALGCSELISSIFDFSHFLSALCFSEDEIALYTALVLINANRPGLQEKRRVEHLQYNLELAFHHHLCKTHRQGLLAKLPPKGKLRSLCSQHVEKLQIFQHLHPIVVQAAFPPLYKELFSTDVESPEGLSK
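Stably transfected Drosophila Schneider cells are the test system, with ROR gamma fused to Gal4 and luciferase under UAS control; luminescence is read after 20 hr of 700 uM copper sulfate induction at ambient temperature.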
Gal4-VP16 FLuc – inhibits Gal4-VP16 luciferase reporter, ROR gamma counter-screen | Drosophila S2 Gal4-VP16 UAS-luciferase, luminescence, 20 h | Potency, µM (top dose mostly 53.6 µM), for inactives: at the top dose activity, negative = inhibition, actives largely listed as inhibitors | 3.5% of 310,000 active;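 further: Gal4-VP16 expression switched on by copper sulfate through the metallothionein promoter; potency means the concentration at half of the fitted maximal effect; nearly all actives have a fitted effect of over 50% in size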
LDHA block – inhibitors of human lactate dehydrogenase A; P00338; purified LDHA, NADH/diaphorase-resazurin fluorescence; active compounds read low; activity change, % (values are at about 110 or 230 µM); 0.15% of 480,000 active; AID 1347041; in the data active means activity change below about -30%; inconclusive means mostly about -25% to -30%;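 further: plate controls were DMSO wells for no effect and wells without enzyme for full effect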
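Human LDH5 (2 nM) was incubated with 0.06 mM NADH and 0.2 mM pyruvate for 5 min at room temperature in Tris pH 7.4. Remaining NADH was coupled through diaphorase/resazurin, and resorufin fluorescence was read at 0 and 20 min.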
* = called active by the depositor; ? = inconclusive; . = no result given; ! = not confirmed by another sample; [ ] = another dose, or the depositor's remark. Unless noted, the call rests on the fitted dose curve; in most records, active means well fitted curve in the direction sought with a large enough effect; inconclusive means small, poorly fitted or top-dose-only effect, or another doubt; inactive means no such curve, though single readings can be large; an effect the other way counts as inactive or inconclusive. Unless noted, on the % scale 0 is the no-effect control and ±100 the full control effect.

SMILES	DT40 TDP1 no CPT	TDP1 cell CPT	IL1B secr inh	RORgamma inh	Gal4-VP16 FLuc	LDHA block
COc1ccc(C)cc1-n1ccnc1SCC(=O)Nc1nc(C)cs1	.	.	.	.	.	-13
COc1ccc(Br)cc1/C=N/NS(=O)(=O)c1ccccc1	7.3µM*	18µM*	75	.	.	-1
CCN(CC)c1ccc(NC(=O)Cn2nc(C)n3cccc3c2=O)c(C)c1	18µM*	15µM*	.	.	.	9
CCN1CCN(c2ccc(S(=O)(=O)N3CCOCC3)cc2NC(=O)c2ccc(Cl)cc2Cl)CC1	21µM*	?	-17	.	.	0
COc1ccc(CNC(=O)CCc2ccc(S(=O)(=O)N3CCCCCC3)cc2)cc1	?	?	-11	.	.	-2
CCC(=O)C1=C(c2ccc(Cl)c(Cl)c2)N(C(=O)CC)n2cnnc2S1	.	.	.	.	.	2
Cc1cccc(Nc2nc(N)nc(CN3CCN(C)CC3)n2)c1	7%	7%	0	7%	12%	-3
COc1ccc(OC)c(S(=O)(=O)N2CCN(CC(O)COc3ccc(C#N)cc3)CC2)c1 (stereo unspecified)	23µM*	?	0	7%	0%	0
CC(C)NC(=O)NC(=O)CSc1nnc(COc2ccccc2F)n1C(C)C1CC2CCC1C2 (stereo unspecified)	10µM*	10µM*	-52*	?	?	9
CCc1cccc(C)c1NC(=O)CSc1nnc(-c2cc3cc(Br)ccc3o2)n1CC	18µM*	23µM*	-25	33%	-1%	-9
CC1(C(=O)NCc2ccco2)Cc2c(-c3ccccc3)ccnc2O1 (stereo unspecified)	2.3µM*	2.6µM*	56	.	.	-3
COc1ccc(Cl)cc1NC(=O)CSc1nc2ccccc2nc1N1CCCCC1	21µM*	?	.	.	.	-5
Cc1csc2nc(O)c(C(=O)NC3CCCCCC3)c(=O)n12	5.2µM*	?	17	.	.	0
O=C(O)c1ccc(N/N=C/c2cccc3cccnc23)cc1	3%	-1%	-10	?	?	-3
Cc1nn(-c2nc(-c3ccc(F)cc3)cc(C(F)(F)F)n2)c(C)c1Br	18µM*	?	.	.	.	3
Cc1ccc2nc3sc(C(=O)N4CCCc5ccccc54)c(N)c3cc2c1	15µM*	?	24	36%	-14%[0.365 µM]	-10
Cn1c(SCC(=O)Nc2sccc2C#N)nnc1-c1ccc(Cl)cc1	.	.	.	.	.	-7
O=C(NCCN1CCN(c2cccc(Cl)c2)CC1)c1nnc(Cc2ccc(F)cc2)o1	.	.	.	.	.	1
CCOC(=O)Nc1ccc(NS(=O)(=O)c2ccccc2Br)cc1	.	.	.	.	.	-17
CC(=O)Nc1ccc(C)cc1	-6%	-5%	9	-12%	-26%	-5
COc1ccccc1NS(=O)(=O)c1cccc(NC(=O)c2cc3ccccc3oc2=O)c1	18µM*	?	22	-19%	-2%	0
Cc1cc(C)c2sc(N(CCCN(C)C)C(=O)c3ccc(Br)s3)nc2c1	15µM*	?	.	?	-18%	3
CC(C)N(C)CCOC(=O)c1ccccc1Br	?	16µM*	-4	-5%	0%	-4
COc1cc(Nc2nc(N)c(C(=O)c3cc(C)ccc3C)s2)cc(OC)c1	.	.	.	.	.	-2
CCCCn1nc(C(=O)Nc2cc(OC)c(OC)cc2C)c2ccccc2c1=O	.	.	.	.	.	7
SMILES	DT40 TDP1 no CPT	TDP1 cell CPT	IL1B secr inh	RORgamma inh	Gal4-VP16 FLuc	LDHA block
CCC(C)NCC(=O)Nc1cc(S(=O)(=O)N(CC)c2ccccc2)ccc1Cl (stereo unspecified)	23µM*	21µM*	-53*	?	-10%	0
CC(Sc1nc(Cl)nc2nc[nH]c12)C(=O)NCCc1ccc(O)cc1 (stereo unspecified)	.	.	.	.	.	4
COn1c(SCc2ccc(C)cc2C)nc2ccccc2c1=O	18µM*	21µM*	7	?	1%	5
Cc1onc(-c2ccccc2)c1C(=O)N/N=C/c1cc(Br)c(O)c(Br)c1	?	?	12	.	.	-3
CC(C)c1ccc(NC(=O)C2CCCN2S(=O)(=O)c2ccc3nc(-c4ccccc4)[nH]c3c2)cc1 (stereo unspecified)	7.3µM*	10µM*	.	.	.	1
O=C1NN(c2ccc(F)cc2)C(=O)/C1=C\c1cnn(-c2ccccc2)c1	.	.	.	7%	0%	.
Cc1cccc2c(=O)c(-c3ccccc3)c(NC(=O)C(C)C)oc12	.	.	.	.	.	-4
CCCn1nc(C(=O)OCC(=O)Nc2ccc(OCc3ccccc3)cc2)c2ccccc2c1=O	.	.	.	.	.	-2
O=S(=O)(c1ccc(F)c(F)c1)N1CCCc2ccccc21	?	-21%	32	-4%	8%	0
O=C(O)[C@@H]1CCCC[C@@H]1C(=O)N1CCOCC1	.	.	.	.	.	-12
COC(=O)[C@H]1C[C@H](OC(=O)NCc2ccccc2F)[C@@]2(O)CN(S(=O)(=O)c3ccc(C)cc3)CC2[C@H]1C(=O)OC (stereo partly specified)	23µM*	?	0	.	.	-1
Cc1cc(NC(=O)C2(C)CCN2C(C)C)c2ccccc2n1 (stereo unspecified)	21µM*	?	90	.	.	-2
CCc1ccc(C(=O)COc2c(C)cc(Br)cc2Cl)cc1	.	.	.	.	.	-20
COc1ccc(CNC(=O)C(C)SCCO)cc1OC (stereo unspecified)	.	.	.	.	.	1
CC(C)Cc1nnc(NC(=O)C23CC4CC(CC(C4)C2)C3)s1	18µM*	?	38	?	-17%	-3

From PubChem
